Assay outcomes as filed in PubChem BioAssay.
Shown are actives, neighbours in structure and some others; about 11% of the full set was active somewhere.
JMJD2A Tudor inh = blocks the human JMJD2A Tudor domain. O75164. 4.4% of 390,000 active. AlphaScreen JMJD2A-Tudor / H3K4me3 peptide binding. Potency, µM (highest dose often 114 µM), for the others: top-dose activity change, negative = inhibition, hits mostly inhibitors; further: on the % scale 0 is the no-effect control and ±100 the full control effect; nearly all actives have a fitted effect of over 50% in size
Target sequence (O75164 whole entry, looked up, the tested form may be a part): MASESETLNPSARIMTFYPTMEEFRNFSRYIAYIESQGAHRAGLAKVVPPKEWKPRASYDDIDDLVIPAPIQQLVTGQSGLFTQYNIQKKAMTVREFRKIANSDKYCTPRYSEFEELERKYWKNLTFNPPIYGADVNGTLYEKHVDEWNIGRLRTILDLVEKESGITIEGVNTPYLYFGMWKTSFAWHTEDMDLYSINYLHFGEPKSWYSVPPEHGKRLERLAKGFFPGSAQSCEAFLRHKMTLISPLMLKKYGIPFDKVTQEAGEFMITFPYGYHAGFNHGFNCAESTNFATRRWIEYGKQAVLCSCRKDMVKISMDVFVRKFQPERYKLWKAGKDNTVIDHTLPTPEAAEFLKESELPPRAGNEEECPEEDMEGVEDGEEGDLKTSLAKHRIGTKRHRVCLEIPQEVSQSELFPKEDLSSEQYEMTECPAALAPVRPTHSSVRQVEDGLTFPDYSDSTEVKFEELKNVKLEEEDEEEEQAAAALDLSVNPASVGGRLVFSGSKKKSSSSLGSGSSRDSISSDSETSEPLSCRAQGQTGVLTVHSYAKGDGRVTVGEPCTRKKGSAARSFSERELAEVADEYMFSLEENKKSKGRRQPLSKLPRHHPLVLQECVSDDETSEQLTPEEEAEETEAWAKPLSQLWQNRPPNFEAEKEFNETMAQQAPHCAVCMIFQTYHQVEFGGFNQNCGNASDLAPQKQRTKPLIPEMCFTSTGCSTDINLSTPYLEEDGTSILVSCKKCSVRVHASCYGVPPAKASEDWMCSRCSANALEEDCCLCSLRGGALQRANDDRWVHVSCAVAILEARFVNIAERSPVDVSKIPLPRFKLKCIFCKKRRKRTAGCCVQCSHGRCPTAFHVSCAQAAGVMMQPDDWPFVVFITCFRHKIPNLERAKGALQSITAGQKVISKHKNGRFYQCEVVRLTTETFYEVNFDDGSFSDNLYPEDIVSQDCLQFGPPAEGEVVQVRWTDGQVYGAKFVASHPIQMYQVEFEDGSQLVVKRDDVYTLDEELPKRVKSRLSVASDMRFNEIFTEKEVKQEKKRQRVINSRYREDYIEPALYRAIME
VDR inhibitor = vitamin D3 receptor (human) inhibition; P11473; VDR-SRC2-3 peptide fluorescence polarization, 2 h; Potency, µM, without a hit: max response, negative = inhibition, usual class: inhibitors; 0.93% of 400,000 active; AID 504847; further: on the % scale 0 is the no-effect control and ±100 the full control effect
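Inhibition of the VDR/SRC2-3 peptide interaction is quantified by fluorescence polarization. Compounds (23 nl, pintool) incubate with the reagents for 2 hours at ambient room temperature.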
PLK1 PBD inh = inhibitors of human PLK1 polo-box domain binding; Plk1 PBD binding of FITC phosphopeptide, fluorescence polarization; 2.8% of 360,000 active; AID 720504; Potency, µM, for the others: max response, negative = inhibition, hits mostly inhibitors; P53350; further: series mostly up to about 57 µM; on the % scale 0 is the no-effect control and ±100 the full control effect; nearly all actives have a fitted effect of over 65% in size
HP1b chromo inh = blocks HP1-beta chromodomain binding to methylated histone tails; Potency, µM (doses to about 114 µM), inactives show at the highest dose activity change, negative = inhibition, usual class: inhibitors; 0.56% of 390,000 active; AlphaScreen HP1-beta / biotin-H3K9me3 peptide binding; further: nearly all actives have a fitted effect of over 70% in size
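HP1-beta protein (50 nM final) preincubated 30 min at room temperature with biotinylated H3(1-18)K9me3 peptide (50 nM) in PBS pH 7.4, 0.01% Tween-20, then compound added for 30 min. AlphaScreen streptavidin donor/nickel chelate acceptor beads (10 ug/mL final), 30 min dark, luminescence read.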
G9a block = G9a (human) methyltransferase inhibition. Q96KQ7. G9a H3K9 monomethylation, AlphaScreen, 2 h. Potency, µM (highest dose often 102 µM), inactives show at the highest dose activity, negative = inhibition, actives largely listed as inhibitors. 8.8% of 350,000 active; further: on the % scale 0 is the no-effect control and ±100 the full control effect; nearly all actives have a fitted effect of over 75% in size
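Compounds were preincubated with 20 nM G9a for 15 min, after which biotinylated H3K9 peptide (500 nM) and SAM (20 uM) started a 2 h room-temperature reaction. Monomethylated product was quantified by antibody-based AlphaScreen chemiluminescence.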
BAZ2B inh = inhibitors of human BAZ2B bromodomain; Potency, µM (titrated, usually from 114 µM), for inactives: top-dose activity change, negative = inhibition, actives largely listed as inhibitors; Q9UIF8; AlphaScreen BAZ2B-H3K14Ac peptide displacement; 4.4% of 360,000 active; further: on the % scale 0 is the no-effect control and ±100 the full control effect; nearly all actives have a fitted effect of over 60% in size
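Complex of BAZ2B and biotin-H3K14Ac (50 nM apiece) forms over 30 min at RT, then faces library compounds up to 110 uM for another 30 min; AlphaScreen beads added, 20 min dark incubation, luminescence read.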
* hit, by the source's call; ? = inconclusive; . = not tested or not shown; [ ] = dose if it differs, or a comment. The call rests on the fitted dose curve; in most records, active means well fitted curve in the direction sought with a large enough effect; inconclusive means small, poorly fitted or top-dose-only effect, or another doubt; inactive means no such curve, though single readings can be large; an effect the other way counts as inactive or inconclusive. Potency means the concentration at half of the fitted maximal effect.

SMILES	JMJD2A Tudor inh	VDR inhibitor	PLK1 PBD inh	HP1b chromo inh	G9a block	BAZ2B inh
CO/N=C/NC(=O)c1ccc([N+](=O)[O-])c(CS(=O)(=O)c2ccc(Cl)cc2)c1	?	?	2.99µM*	-10.8%	18.8%[59 µM]	6.2%
CCCCC[C@H](O)/C=C/C1C(=O)C=C[C@H]1C/C=C\CCCC(=O)OC (stereo partly drawn)	1.4%	25.1µM*	-16.2%	53.7%	.	.
Nc1nc(N2CCN(C(=O)c3ccco3)CC2)nc2ccc(Br)cc12	-15.0%	-12.3%	?	49.2%	50.1µM*	-36.1%
CCCCCOc1c(Cl)cc(C(=O)N(Cc2ccc(C)o2)C2CCS(=O)(=O)C2)cc1Cl (stereo not drawn)	-18.4%	-3.7%	.	2.4%	-9.7%[59 µM]	-13.9%
O=C(/C=C/c1ccc(Cl)cc1)NC(=S)NN1CCCCC1c1cccnc1 (stereo not drawn)	.	.	.	.	22.4µM*	?
Cc1ccc2c(CC(=O)OC(C)C(=O)NCc3ccc4c(c3)OCO4)coc2c1 (stereo not drawn)	-21.4%	-8.2%	3.5%	?	-8.7%[59 µM]	-2.9%
CN1CCN(c2ccc(NC(=O)COc3ccc4ccccc4c3)cc2)CC1	-25.2%	-1.3%	-6.5%	12.2%	35.5µM*	-18.4%
COc1cccc2cc(-c3ccnc(=S)[nH]3)oc12	.	.	.	.	0.5%	2.7%
Cc1cc(C(=O)OCC(=O)N2CCOCC2)c(C)n1-c1ccccc1	-7.1%	6.1%	1.8%	6.6%	.	.
N#Cc1nc(NCC2CC2)nc(Nc2ccccc2)n1	-6.2%	.	.	.	.	.
O=C(OCC#CCSc1nnc(-c2cccc3ccccc23)o1)C1CCCC1	150.3%	.	.	.	.	.
CCOC(=O)c1c(NC(=O)c2ccc(S(=O)(=O)N3CCC(C)CC3)cc2)sc2c1CCN(CC)C2	-16.2%	9.9%	.	22.9%	3.0%[59 µM]	3.7%
Cc1cc(C(=O)N/N=C/c2cccc([N+](=O)[O-])c2)c(C)n1-c1ccccc1	-2.8%	8.9%	2.9%	11.5%	17.2%[59 µM]	-0.9%
Cc1ccc(S(=O)(=O)N/N=C/c2cc([N+](=O)[O-])ccc2O)cc1[N+](=O)[O-]	?	?	-23.8%	-14.1%	50.1µM*	?
CC[n+]1c(/C=C/c2ccc(N(C)C)cc2)ccc2ccccc21	?	13.0%	-1.8%	?	14.1µM*	39.8µM*
CS(=O)(=O)N1CCc2cc(-c3csc(NCC4CCCO4)n3)ccc21 (stereo not drawn)	-23.2%	2.0%	?	20.1%	5.62µM*	-5.6%
COc1ccc(NC(=S)N/C(=N/CS(=O)(=O)c2ccccc2)c2ccccc2)cc1	-19.0%	-12.3%	?	19.9%	?	5.0%
Cc1cc2c(n1-c1ccc(C(=O)O)cc1)CCCCC2	.	.	.	.	7.94µM*	12.6µM*
CCN(CC)C(=O)CSc1nc(C)cc(C)c1C#N	-9.9%	-2.9%	?	36.5%	?	-19.9%
COc1ccc(C2C(C(=O)c3ccc(C)o3)=C(O)C(=O)N2Cc2cccnc2)cc1OC (stereo not drawn)	20µM*	-13.7%	-13.1%	25.1%[57 µM]	50.1µM*	-25.6%
N#Cc1c(C#N)c(SSc2c(C#N)c(C#N)c(N)n2-c2ccccc2)n(-c2ccccc2)c1N	0.794µM*	?	2.67µM*	?	.	.
COCc1cc(C)nc(N2CCN(Cc3ccccc3)CC2)c1C#N	7.4%	14.1%	1.3%	22.7%	50.1µM*	33.6%
O=C(CCc1ccccc1)NNC(=S)NCCc1ccccc1	-15.6%	5.5%	-13.2%	?	-11.4%	-9.6%
CC(=O)N1CCN(CCN=CC2=C(O)CC(c3ccc(Cl)cc3)CC2=O)CC1 (stereo not drawn)	-12.3%	-14.3%	-7.4%	49.7%	50.1µM*	-6.1%
CCCCCCN1C=CC(=C/C=C(\C#N)C(=O)OCC)C=C1	-17.1%	-20.3%	75.5%	22.9%	9.1%[12.7 µM]	?
SMILES	JMJD2A Tudor inh	VDR inhibitor	PLK1 PBD inh	HP1b chromo inh	G9a block	BAZ2B inh
N#Cc1c(/N=C/c2ccc(Br)s2)sc2c1CCC2	-19.7%[57.1 µM]	-6.1%	?	-22.5%	?	-31.5%
COc1ccccc1C(=O)Nc1nnc(S(=O)(=O)N2CCC(C)CC2)s1	-11.3%	7.1%	-10.6%	59.4%	79.4µM*	-4.0%[57.1 µM]
O=S(=O)(NC(=S)c1ccccc1)c1ccc(Cl)cc1	-32.4%	-10.1%	15µM*	-29.7%	?	-24.9%
CSCCC1NC2(C(=O)Nc3c2ccc(Cl)c3C)[C@@H]2C(=O)N(C3CCCC3)C(=O)[C@H]12 (stereo partly drawn)	?	3.9%	-11.8%	-16.1%	?	?
CCn1c(-c2ccc3[nH]c(C)c(C)c3c2)n[nH]c1=S	22.4µM*	-1.4%	-7.7%	-26.4%	2.82µM*	?
COc1cc(/C=N/Nc2cccc(C)c2)ccc1OC(=O)c1cccs1	?	-11.8%	-9.0%	14.7%	10µM*	-37.8%
C[C@@H](NC(=O)[C@@H]1Cc2ccccc2CN1C(=O)OC(C)(C)C)C(=O)NC1CCCC1	-27.0%	?	29.9µM*	3.4%	13.7%	-16.1%
C=CCNC(=S)/N=c1/ccccn1C	3.6%	2.8%	-5.0%	16.8%	35.5µM*	-14.0%
CCOc1ccc(NC(=O)Nc2ccc(Br)cn2)cc1	10.5%	-1.7%	0.2%	32.2%	-11.4%	-0.4%
Cc1ccc(CCNS(=O)(=O)c2c(C)nc3sc(C)c(C)n3c2=O)cc1	0.7%	-0.8%	.	66.5%	1.2%[59 µM]	-1.0%
COc1ccccc1N1C(=O)c2cccc3c(C(=O)O)ccc(c23)C1=O	79.4µM*	-21.9%	-8.1%	-7.9%	-11.1%	-5.5%
O=C(Nc1ccc(Cl)c([N+](=O)[O-])c1)c1cnccn1	?	-21.9%	-3.6%	5.1%	-9.8%[59 µM]	50.1µM*
CCc1ccccc1NC(=S)Nn1cnnc1	.	.	.	.	10µM*	-25.9%
COc1ccc(C2CC2/C(=N/O)c2ccccc2)cc1 (stereo not drawn)	14.1µM*	20µM*	13.4µM*	?	20.2%	-2.7%
c1ccc(-c2cc(-c3ccccc3)ncn2)cc1	36.3%	-3.0%	0.7%	68.4%	.	.
CCOc1ccc(C(=O)NCC(c2ccc(Cl)cc2)N2CCCCC2)cc1 (stereo not drawn)	-17.5%	5.5%	.	39.4%	-0.6%[59 µM]	-18.7%
O=S(=O)(c1ccc(Br)cc1)N1CCCN(Cc2cccc(F)c2)CC1	10.9%	-14.8%	0.0%	44.2%	?	12.7%
O=C1NC(=S)N/C1=C/c1ccc(-c2c(Br)cc([N+](=O)[O-])cc2Br)o1	.	.	.	.	11.2µM*	?
Cc1csc2nc(CCNS(=O)(=O)c3ccccc3)cn12	6.1%	3.1%	.	30.2%[57 µM]	15.7%[59 µM]	0.0%
